# Source: ChEMBL document CHEMBL4513216, “Probing the Open Global Health Chemical Diversity Library for Multistage-Active Starting Points for Next-Generation Antimalarials” (ACS Infect Dis, 2020)
# About 8,600 (12%) of roughly 69,000 compounds showed an effect of 50% or more. For the sample, strong results were picked, then their nearest neighbours and some compounds at random.
# System: Plasmodium berghei
# Assay: Screen against P. berghei liver stage (PbLuc), transformed with Luciferase, at 10uM
# Type: functional, HepG2
# Details: tested at 10 uM
row,Structure (SMILES),INHIBITION
1,Cn1cncc1-c1nnc([C@H]2CCN(Cc3ncc[nH]3)C2)o1,69.6%
2,CN(C)S(=O)(=O)NCC(Cc1cccc(F)c1)N1CCNC1=O (stereo not given),-15.3%
3,O=S(=O)(c1cccc(F)c1)N1C[C@H]2CC[C@@H](C1)N(Cc1ccccc1)C2,63.6%
4,Cc1ccc2c(c1)C1(CC(=O)Nc3[nH]ncc31)C(=O)N2C (stereo not given),21.5%
5,O=C(NCc1cn2c(n1)CN(Cc1ccccn1)CC2)C1CCC1,-8.94%
6,CN1CC2(CCNCC2)COc2ccccc2S1(=O)=O,-15.7%
7,O=C(CCC(F)(F)F)NCC1CCCS1 (stereo not given),31.5%
8,CCOc1ccc(NC(C)=O)cc1S(=O)(=O)Nc1nnc(C)s1,21.8%
9,CCOC(C)C(=O)NCc1ccc(N(C)C)cc1 (stereo not given),-25.9%
10,O=c1ccc(-c2cccs2)nn1CN1CCN(C2CCS(=O)(=O)C2)CC1 (stereo not given),-4.52%
11,Cc1ccc(N2CCc3c(CN(C)Cc4ccco4)cncc3C2)nn1,-11.2%
12,NC(=O)CN1CCCN(C(=O)Cc2ccc(Br)cc2)CC1,54.4%
13,CCCc1nc(N(C)Cc2ccco2)c2c(n1)c(C)nn2CC,-6.42%
14,OCc1n[nH]c(-c2ccc(F)cc2)n1,-17%
15,O=C(NCc1ccc2c(c1)CCCO2)c1ccccc1C1CCNC1 (stereo not given),-26.1%
16,c1cc(CN2CCCCC2c2ccc(Nc3cnccn3)nc2)ccn1 (stereo not given),43.1%
17,COc1ccccc1OC1(C(=O)O)CCN(c2ccccn2)CC1,40.5%
18,CCCc1n[nH]c(C2CN(C(=O)Cn3ccccc3=O)CCO2)n1 (stereo not given),48.4%
19,O=C(N1CCOCC1)N1C[C@H]2CN(Cc3nccs3)C[C@H]2C1,34.6%
20,O=C(NCc1ccnc(OCC(F)(F)F)c1)NCC1CCCO1 (stereo not given),-20.3%
21,COc1ccc2c(c1)CN(Cc1ccco1)C(=O)CCN2CC(C)(C)O,51.7%
22,COc1ccccc1CN1CC[C@H]2C[C@@H](C(=O)N3CCCC3)O[C@H]2C1,-16.6%
23,CC(C)n1nc(CNc2ncccn2)c2c1CN(C)CC2,-3.77%

row,Structure (SMILES),INHIBITION
1,CNC(=O)[C@@H]1[C@@H](c2ccccc2)CN2CCN(Cc3cc(C)no3)C[C@H]12,31.3%
2,O=C1CC(c2ccncc2)c2c(sc3c2CCCC3)N1 (stereo not given),20.4%
3,CC(C)c1nccn1-c1cncc(C2CCCN(C3CCCC3)C2)n1 (stereo not given),41.2%
4,Cc1oncc1C(=O)N1CCC2(CCN(Cc3ccccn3)C2=O)C1 (stereo not given),25.1%
5,CCc1cnc2c(c1NCc1ccc(OC)cc1)c(=O)n(C)c(=O)n2C,67.6%
6,CS(=O)(=O)N1CCCCC12CCCN(Cc1nccs1)C2 (stereo not given),60.3%
7,COc1ccc(NC(=O)CCn2nc(-c3cccs3)oc2=O)cc1OC,-22.9%
8,O=C(C1CCCN(Cc2cccc(F)c2)C1)N1CCc2sccc2C1 (stereo not given),14.1%
9,CCC(=O)N1CCC2(COCc3cnc(N4CCOCC4)nc32)C1 (stereo not given),57.9%
10,Cc1oc(-c2ccsc2)nc1CN1CCCC(c2ccnn2C)C1 (stereo not given),66.3%
11,Cc1cc(C(=O)NC2CCCOc3cc(Cl)ccc32)n(C)n1 (stereo not given),43.6%
12,O=C(NCCOc1ccc2c(c1)OCO2)C1CC(=O)N(C2CC2)C1 (stereo not given),31.9%
13,Cc1cc(=O)c(C(=O)N2CCCCC2c2ccc(F)cc2)c[nH]1 (stereo not given),-4.37%
14,Cc1cc(S(=O)(=O)N(CC(N)=O)CC(C)C)ccc1Br,60.3%
15,COCCNC(=O)NC(=O)CNc1c(F)cccc1N1CCCC1,-32.5%
16,Cn1cc(CC2CC(=O)N(Cc3ccc(OC(F)F)cc3)C2=O)cn1 (stereo not given),16.6%
17,Cc1nc(C2CCN(C(=O)c3cnc(N(C)C)nc3)CC2)c2sccn12,-4.82%
18,Cc1ccc(C(=O)N2C[C@@H]3CCN(c4cccnc4)C[C@@H]3C2)cn1,19.4%
19,Cc1ccc(C(=O)N2C[C@H]3CC[C@@H](C2)N(Cc2ccccc2)C3)cn1,-13%
20,COCCN1CCOCC2(CCCN(Cc3ccc(C)o3)C2)C1 (stereo not given),20.2%
21,C[C@]1(O)CN(Cc2ncccc2F)CC[C@@H]1Oc1cccc(F)c1,50.1%
22,COc1nc2ccn(CCNc3cc(C)ccn3)c(=O)c2cc1C#N,58.3%
23,CC(C)N1CC(C(=O)NCc2ccnc(-n3cccn3)c2)CC1=O (stereo not given),-28%

row,Structure (SMILES),INHIBITION
1,CCc1nc(CN2CCCN(C(=O)c3ccco3)CC2)cs1,53.9%
2,COCCN1CC[C@@H]2OC(COCC(=O)N3CCCC3)CC[C@@H]21 (stereo not given in full),-36%
3,COc1cccc(CN2CCC3(CCN(c4ncc(C)cn4)C3)C2=O)c1 (stereo not given),37.9%
4,CCOC(=O)c1ccccc1NC(=O)CN(C)Cc1ccccc1Cl,68.9%
5,Cc1ccc(-n2nnc(C(=O)NCCS(N)(=O)=O)c2C2CC2)cc1,58.5%
6,c1cnc(N2CCCC(NCc3ccc(-n4ccnc4)cc3)C2)nc1 (stereo not given),60.4%
7,O=C(NCc1cncc2c1CCN(Cc1cccs1)C2)C1CC1,9.67%
8,CS(=O)(=O)CC(=O)N1C[C@H]2CCC[C@@]2(COCc2ccncc2)C1,31.2%
9,CCn1nc2c(cc1=O)CN(Cc1nc(-c3ccsc3)no1)CC2,7.7%
10,COc1cc(CN(C)C(=O)NC2CC2)ccc1SC,14.3%
11,CCc1ncnc2c1CCN(CC(=O)N(C)C)CC2,30.3%
12,Cc1cccc(-c2noc(CNC(C)Cn3cc(C)cn3)n2)c1 (stereo not given),25.4%
13,CCN(CCNC(=O)Nc1nnc(C)s1)C(=O)OC(C)(C)C,-19.3%
14,CC(C)[C@@H]1CN(C(=O)NCc2ccco2)C[C@H]1N(C)C,31.4%
15,Cc1ccccc1[C@@H]1CN(Cc2ccc(C(F)(F)F)nc2)C[C@H]1C(=O)O,59.7%
16,O=C(NCCCO)c1nnsc1-c1ccc(Cl)cc1,31.7%
17,Cc1csc(CNC(=O)NCC2(c3ccc4c(c3)OCO4)CC2)n1,2.29%
18,CC(=O)N1CCc2nnc(C3CCCCN3CC3CC3)n2CC1 (stereo not given),3.91%
19,CN(C)C(=O)c1ccc(C2CCCN2C(=O)c2ccccc2N(C)C)s1 (stereo not given),39.1%
20,c1csc(CN2CCC3(CC2)CCN(CC2CC2)CC3)n1,23.3%
21,CCn1cc(C(=O)N(C)[C@@H]2CC[C@@H](N3CCCC3)[C@@H]2O)c(C)n1,12.335%
22,COCCN1CCC(CNC(=O)C2(c3cccc(Cl)c3)CC2)C1 (stereo not given),30.6%
23,CN(C(=O)NCC1(CN2CCOCC2)CCCCC1)C1CC1,0.0944%

row,Structure (SMILES),INHIBITION
1,Cc1nc([C@@H]2C[C@H]3CN(Cc4ccc5c(c4)OCO5)C[C@H]3O2)no1,29.4%
2,O=C(c1ccc(-n2cccc2)c(F)c1)N1CCCN2CCCC2C1 (stereo not given),-33.9%
3,O=C(NCCCn1ccnc1)N1CCCC1c1ccsc1 (stereo not given),28.4%
4,COCCCNC(=O)CN(C)C(=O)c1ccccc1O,20.4%
5,CCc1c(C)nc2cc(C3CCN(CCc4ccccc4)C3)nn2c1O (stereo not given),83.3%
6,CCOc1ccc2cc(C(=O)NCCC(=O)N(C)C)[nH]c2c1,-5.22%
7,NC(=O)N1CCC(NCc2cc(Br)ccc2Cl)CC1,34.7%
8,COCCCNS(=O)(=O)c1ccc2c(c1)NC(=O)C(C)O2 (stereo not given),-35.5%
9,CN1CCOCC12CCN(C(=O)C1CCC1)CC2,22.3%
10,COc1ccc(C2CCCN2S(=O)(=O)N(C)C)cc1 (stereo not given),-45.2%
11,CC(C)(C)NC(=O)c1ccc(COCC(F)(F)F)o1,14.2%
12,CC(=O)NCCCn1ncc2c(C)cccc21,35.8%
13,COc1cc(C(=O)N2CCO[C@H]3[C@H](OCC4CC4)CC[C@@H]32)ccc1F,30.5%
14,COCCC(=O)N1CCc2c(CNc3ncccn3)cncc2C1,53.4%
15,COCCn1ccc(NC(=O)CNC(=O)CC(C)(C)C)n1,34.9%
16,CCOCC(=O)N1CCC2(CC1)COC(COCc1ccccn1)C2 (stereo not given),-13%
17,CC(=O)N1CCN(C(=O)C2SCCc3sccc32)CC1 (stereo not given),8.47%
18,CCS(=O)(=O)N1CCC(Nc2c(Cl)cccc2C#N)CC1,29.4%
19,CN(Cc1nc(N)nc(N(C)C)n1)Cc1cccc2ccccc12,-57.5%
20,CCc1noc(CS(=O)(=O)Cc2nc(Cc3ccccc3)no2)n1,25.5%
21,CNc1cncc(C2CCCN2C(=O)Cn2ccnc2C)n1 (stereo not given),2.915%
22,O=C(c1ccc(Cl)o1)N1CCCC1c1nnc2n1CCCCC2 (stereo not given),29.8%
23,NC(=O)c1cc(C2CCCN(C(=O)CCc3ccccn3)C2)n[nH]1 (stereo not given),-19.9%

row,Structure (SMILES),INHIBITION
1,COc1ccc2cc(CNCc3c(C)nn(C)c3N(C)C)ccc2c1,53%
2,CCS(=O)(=O)NCC(=O)NC1(C)CCc2ccccc2C1 (stereo not given),-9.39%
3,N#CCSCCCN1CCN(C(=O)c2cccc(Cl)c2)CC1,10.7%
4,CC(=O)N1CCCC1c1nc(CN(C)C(=O)C(C)C)cc(N(C)C)n1 (stereo not given),23.9%
5,N#Cc1cc2cc(Cl)cnc2nc1O,-26.3%
6,O=C(C1CC1)N1CCC2(CCCN2Cc2ccc(F)cc2)CC1,13.7%
7,CC1CCN(C(=O)c2cn(-c3ccc(C(F)(F)F)cn3)nn2)CC1,2.55%
8,Cc1cc(=O)n(CC(=O)NCC2CCCO2)c(-c2ccccc2)n1 (stereo not given),21%
9,O=C(Nc1cc(C(F)(F)F)c[nH]c1=O)C1CCCCN1 (stereo not given),-5.51%
10,Cc1ccn(CCC(=O)NC(C)Cc2ccco2)n1 (stereo not given),24.5%
11,CC(C(=O)NCCCN1CCOCC1)n1cncn1 (stereo not given),-22.9%
12,CN(Cc1ccccc1O)CC1CCCN(CCc2ccc(Cl)cc2)C1 (stereo not given),5.36%
13,CNC(=O)[C@@H]1C[C@@H](N)CN1C1CCN(Cc2ccccn2)CC1,27.6%
14,O=C(NCCCn1nc2ccccn2c1=O)Nc1ccc(F)cc1F,-17%
15,Cc1nc(NC(=O)CN2CCOC(Cn3cccn3)C2)sc1C (stereo not given),60.4%
16,CSC1(CNC(=O)N(C)Cc2sccc2C)CCOCC1,43.4%
17,OC1(CNC2CCN(c3ccccn3)CC2)CCc2ccccc21 (stereo not given),7.31%
18,CN(C)c1ncccc1CNC(=O)NCc1ccc(Cl)s1,-10.1%
19,Cc1cc(C)n(CC2CN(c3cnc4ccccc4n3)CCO2)n1 (stereo not given),29.7%
20,N#Cc1ccc(C2CC(=O)Nc3c(C(=O)O)nsc32)cc1 (stereo not given),-38.7%
21,CCNc1ncc(CN2C[C@@H](C(=O)O)[C@H](C3CC3)C2)cn1,58.2%
22,COc1ccc(OCC(=O)NS(=O)(=O)c2ccc(Br)s2)cc1,60.9%
23,Cn1cc(C#N)c(=O)n(CC(O)c2ccccc2F)c1=O (stereo not given),-4.185%
